ChEMBL document CHEMBL4513216, “Probing the Open Global Health Chemical Diversity Library for Multistage-Active Starting Points for Next-Generation Antimalarials” (ACS Infect Dis, 2020)
Screen size: about 69,000 compounds; about 8,600 (12%) showed an effect of 50% or more. The sample as a whole holds a higher share of strong results than the screen did.

Each compound was assayed on Plasmodium berghei (assay: Screen against P. berghei liver stage (PbLuc), transformed with Luciferase, at 10uM). Conditions: tested at 10 uM.
Type: functional, HepG2

Row | SMILES | INHIBITION [%]
1 | Cc1nc(CSCCC(=O)NCc2ccc(N(C)C)cc2)cs1 | -58
2 | O=C(CCC(=O)N1CCC(Oc2ncccc2Br)CC1)c1ccccc1 | 45
3 | CCOC(=O)CC(NC(=O)c1cn(Cc2ccccc2F)nn1)C(C)C (stereo not given) | 72.6
4 | CCC1CCCN(C(=O)Cc2csc(-c3ncccn3)n2)C1 (stereo not given) | 14.7
5 | COCCNC(=O)C[C@@H]1COC[C@H]2CN(Cc3cccnc3)C[C@@H]12 | 40.5
6 | O=C1O[C@@H]2CN(c3ncccn3)C[C@@H]2N1CCCc1ccc(F)cc1 | 83.8
7 | COCc1cccc(CNCc2c(C)nn(C)c2N(C)C)c1 | 44.3
8 | Cc1cncc(C2CCN(Cc3ccncc3)CC2)n1 | 23.3545
9 | Cc1nnn2c1COCC(CNC(=O)c1ccc[nH]1)C2 (stereo not given) | 26.5
10 | Cc1nc(NC2CCCC2)cc(C2CCN2C(=O)c2cnn(C)c2)n1 (stereo not given) | 0.301
11 | CCn1c(NCc2ccc(OC)cc2)nc2c(C)nn(C)c2c1=O | 13.5
12 | CCC1CCCCCN1C(=O)c1cc(C#N)c(SC)[nH]c1=O (stereo not given) | 49.9
13 | CCc1cc(C(=O)N2CCCn3nc(CCC(=O)O)cc3C2)cs1 | 22.8
14 | O=C(O)Cc1nc2nccc(-c3ccc(F)cc3)n2n1 | 11.5
15 | CN(Cc1ccccc1)c1ncccc1CNC1CCCC1 | 20.4
16 | COc1ccccc1Nc1nc2c(s1)C(=O)CN(C(=O)CC(C)C)C2 | 59
17 | Cc1ccc([C@H]2CN(C(=O)CC3CCC3)C[C@@H]2N)o1 | -92.8
18 | COc1ccc(CN2CCC3(CC(C(=O)NCC(C)C)=NO3)C2)cc1 (stereo not given) | 78.2
19 | CCn1c(C)cc(C(=O)N2CCC(NC(=O)c3cc(C)no3)CC2)c1C | -7.36
20 | COCCN1CC[C@@H]2CN(Cc3nccn3C)C[C@@H]2C1 | 28.7
21 | CN(Cc1ccsc1)C(=O)CNC(=O)N1CCc2ccccc2C1 | 54.8
22 | Cc1cnc(N2CCc3c(c(COc4cncnc4)nn3C)C2)nc1 | 53.9
23 | CNc1nc2cn(-c3cccc(OC)c3)c(=O)c-2c[nH]1 | -98.45
24 | O=C(CCOc1cccc(Cl)c1)N1CCN(c2cnccn2)CC1 | -8.11
25 | CCCN1CCC(N2CCC(Cn3cc(C4CC4)nn3)CC2)CC1 | 52.2
26 | Cc1ccc2c(c1)CCC2NC(=O)N1CCC(C(N)=O)CC1 (stereo not given) | 10.1
27 | O=c1ccc(-c2cccs2)nn1CN1CCOC(c2ccccc2)C1 (stereo not given) | -16.5

Row | SMILES | INHIBITION [%]
28 | COCCNc1nc2c(c(NCC3CCOC3)n1)CCNCC2 (stereo not given) | 22.3
29 | Cc1cn2nc(N3CCN(Cc4nc(C(C)C)no4)CC3)sc2n1 | 42
30 | CN(C)C(C(=O)Nc1nccs1)c1c(F)cccc1Cl (stereo not given) | 50.8
31 | NC(=O)CC1CCCCN1C(=O)c1cccc(C(F)(F)F)c1 (stereo not given) | 37.4
32 | Cc1cn2nc(N(C)C3CCCN(c4cccnn4)C3)sc2n1 (stereo not given) | 11.5
33 | Cc1noc(C(C)N(C)CC(=O)NCCc2ccc(Cl)cc2)n1 (stereo not given) | -9.3
34 | CCN(Cc1ccc2cccc(O)c2n1)CC1CCCO1 (stereo not given) | -13.5
35 | O=C(Nc1c(N2CCCC2)cccc1N1CCCC1)c1cnsn1 | 42.4
36 | O=C(c1cccc(-n2cccn2)c1)N1CCCOC(Cn2cccn2)C1 (stereo not given) | 0.891
37 | Cn1c(CN2CCOCC2)cc(=O)c(O)c1CN1CCOCC1 | 5.58
38 | Cc1ccc(N2CCC3(CCCN(C(=O)c4cccnc4)C3)C2)nn1 (stereo not given) | 53.5
39 | Cc1cc(C(=O)N2CCCN(Cc3nccn3C(C)C)CC2)no1 | -6.35
40 | O=C(N1CCC(Nc2cccnn2)CC1)C1(c2ccc(F)cc2)CC1 | 30.2
41 | CN1C(=O)CCc2cc(NC(=O)C3CC(=O)N(CC4CC4)C3)ccc21 (stereo not given) | -5.57
42 | CC(C1CCN(Cc2c(Cl)cncc2Cl)CC1)N1CCOCC1 (stereo not given) | 52.5
43 | CC(C)N(C)C(=O)c1ccc(CNc2cncc(Cl)n2)cc1 | 32.9
44 | Cc1noc([C@@]23CCO[C@@H]2CCN(C(=O)c2c(C)noc2C)C3)n1 | 28.2
45 | Cc1csc([C@H]2C[C@@H]3CCN(Cc4cnn(C)c4)C[C@H]3O2)n1 | -63.5
46 | COCc1nc2cc(NCc3ccncc3)ccc2o1 | 18.5
47 | Cc1nn(-c2ccc(C(=O)O)cc2)c2c1C(C(C)C)SCC(=O)N2 (stereo not given) | -2.39
48 | CC(O)C1CCN(Cc2cnc3c(-c4ccccc4)cnn3c2)CC1 (stereo not given) | 63.6
49 | CN(C)c1ncccc1CNS(=O)(=O)c1ccccc1Cl | -4.16
50 | COCc1cc(N(C)CCc2c(C)n[nH]c2C)ncn1 | 26.7
51 | CCOCCNCc1cc(O)c2cc(C)ccc2n1 | 53.3
52 | CN1CCC2(CCN(C(=O)c3cccnc3)C2)C1 (stereo not given) | 12.2
53 | Cc1cc(C)n(C2CN(c3nc(N)nc4c3CCCC4)C2)n1 | 34.1
54 | Clc1ccc(CNc2cnn(CCN3CCOCC3)c2)cc1Cl | 56

Row | SMILES | INHIBITION [%]
55 | Cc1cc(C)n(CC2CN(c3ncnc4[nH]ccc34)CCO2)n1 (stereo not given) | -21.7
56 | O=C(c1ccc(=O)[nH]n1)N1CCCC(O)(CN2CCC(F)(F)CC2)CC1 (stereo not given) | -18.8
57 | COc1ccc(C)cc1CNCc1ccc(-n2nc(C)cc2C)nc1 | 18.6
58 | CCC(C)C(=O)NCCc1nc(C(F)(F)F)cs1 (stereo not given) | 5.42
59 | Cn1cc(CN2C[C@H]3CCC[C@@]3(COc3cccnc3)C2)cn1 | 52.1
60 | Cn1ccnc1-c1nccn1-c1cccc(CN2CCCC2)c1 | 39.9
61 | Cn1cccc1C(=O)N1CCC2(CC1)COC(COc1ccccn1)C2 (stereo not given) | -8.19
62 | CC(C)C(=O)NCc1cccc(N2CCCCC2=O)c1 | 19.4
63 | c1ccc(Cc2nnc(CN3CCn4c(nnc4C4CC4)C3)o2)cc1 | 21.5
64 | c1cncc(CN2CCc3ncnc(C4CCOC4)c3CC2)c1 (stereo not given) | 30.7
65 | COCC1COCCC12CCN(S(=O)(=O)c1ccccc1C)CC2 (stereo not given) | 48.4
66 | CN1CCN(c2ccc3ccc(C(=O)N4CCCCO4)cn23)CC1 | -12.4
67 | CC(=O)NCc1cc(-c2cccs2)n(C2CCCC2)n1 | 1.74
68 | Cc1n[nH]c(C)c1Sc1ccccc1NC(=O)N1CCOCC(O)C1 (stereo not given) | 25.4
69 | CC1c2ncc(COc3cccnc3)n2CCN1Cc1ccco1 (stereo not given) | 54.8
70 | O=C(c1ccco1)N1CCCC2(CCN(c3nncs3)C2)C1 (stereo not given) | 56.6
71 | CNC(=O)CS(=O)(=O)C1CCN(S(=O)(=O)c2cccc(Cl)c2C)CC1 | 80
72 | Cc1cc(C)nc(C2CCN(c3ccncn3)C2)n1 (stereo not given) | 36.9
73 | CCC(C)NC(=O)c1cccc(CNC(=O)CC(F)(F)F)c1 (stereo not given) | -76.9
74 | CCc1nc(C2CCCN(C(=O)c3cnn(CC)c3)C2)no1 (stereo not given) | -8.69
75 | CCOCC1CC2(CCN(C(=O)c3ccc4ccccc4n3)CC2)CO1 (stereo not given) | -33.9
76 | CS(=O)(=O)N1Cc2ccccc2CC2(CCN(Cc3ccccn3)C2)C1 (stereo not given) | 40
77 | CN1C(=O)CC(c2cnn(C)c2)C12CCN(C(=O)c1ccno1)CC2 (stereo not given) | 14.8
78 | CC(=O)N1[C@H](Cn2cncn2)C[C@@H]2CN(c3ncc(F)cn3)CC[C@@H]21 | 21.3
79 | Cc1nn(C)c(C)c1CNC(=O)c1cc(NC(=O)C2CC2)n(C)n1 | 31.35
80 | Cc1nc(NCc2noc(C3CCCO3)n2)c2sccc2n1 (stereo not given) | 75.4
81 | CNc1ncccc1CN1CCN(C)CC(C(=O)N(C)C)C1 (stereo not given) | 0.696

Row | SMILES | INHIBITION [%]
82 | CCN1CC2(CCC1=O)CCN(C(=O)C(O)c1cccc(Cl)c1)CC2 (stereo not given) | 71.1
83 | NC(=O)NC(=O)CCSCc1coc(-c2cccc(Cl)c2)n1 | 5.91
84 | Cc1nc(NCC(O)CN2CCCCCC2)c2c(C)noc2n1 (stereo not given) | 15.7
85 | CCc1cc(N2CCC(NC3CN4CCC3CC4)CC2)nc(N(C)C)n1 (stereo not given) | 62.4
86 | Cc1csc2c(=O)n(CCSc3cnn[nH]3)cnc12 | 18.5
87 | Cc1ccc(S(=O)(=O)NC(=O)CCc2ccccc2)cc1N(C)C | 12.589
88 | Cc1csc(NC(=O)c2cnc(C3CCCN3)cn2)n1 (stereo not given) | 80.9
89 | COc1ccc(COCC(=O)N2CCCC(n3cncn3)C2)cc1 (stereo not given) | -9.76
90 | CC(C)CC(=O)N1CC[C@H]2N(C)CC[C@@]2(C(=O)Nc2ccccc2)CC1 | 42.5
91 | CCc1nc(NC2CCCN(C(=O)c3cccs3)C2)c2cnn(C)c2n1 (stereo not given) | 32.8
92 | COCCCN1C(=O)CC[C@H]2CN(Cc3cc4ccccc4o3)CC[C@H]21 | 73.9
93 | COCCN(Cc1ccccn1)C(=O)CC1OCCc2ccsc21 (stereo not given) | 58.2
94 | CCN(Cc1cccc2c1OCO2)C(=O)NC1CC1 | 36.4
95 | Cc1nc(CCCNC(=O)c2c(F)cccc2Br)n[nH]1 | 39.6
96 | Cc1cccc(C(=O)N2CCCN(CCCSCC#N)CC2)c1 | 59.2
97 | CCOCCCn1c(NC(=O)c2ccnc(C)n2)nc2ccccc21 | 25.4
98 | O=C(c1ccco1)N1CCC2(CCC(=O)N2Cc2ccccc2)CC1 | 33.4
99 | COCC(C)(O)CNC(=O)c1cc(-c2ccc(F)cc2)nn1C (stereo not given) | -89.3
100 | CCOCC(=O)NS(=O)(=O)c1ccc(F)cc1C(F)(F)F | 0.0944
101 | COCc1nc(NC(C)Cc2cc(C)n[nH]2)c2cnn(C)c2n1 (stereo not given) | 25.4
102 | O=C1CCC2(CCOC2)CN1CCCOc1cccnc1 (stereo not given) | -0.897
103 | CC(Cn1cccn1)NC(=O)c1cccs1 (stereo not given) | -40.2
104 | CNc1cccc(C2CCCN(C(=O)Cc3ccccc3)C2)n1 (stereo not given) | 81.2
105 | CC(=O)N1CC2(CCNCC2)c2cc(Cl)ccc21 | 14.9
